Results published in PubChem BioAssay AID1159580 (chemical genetic matrix, 2015).
“And” between values parts separate entries of the source, which are not always exact repeats. Equal values may be shown once. About 2,000 (36%) of roughly 5,500 compounds were called active. Not shown: some 18% with an inconclusive outcome. No stated cut-off is given here; in the data, active means normalized growth mostly below about 0.91 (no sharp cut-off); inconclusive means no clear call, values can overlap the other calls; inactive means mostly above about 0.92. The list shows a part of the results.

Experiment: chemical genetic growth profiling, strain panel (AID 1159580);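 further: tested at 20 µM; growth read once vehicle control cultures reached saturation at 30 °C; 1 = growth at the plate median or of vehicle wells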
Settings: S. cerevisiae deletion strains, growth OD

Measured: normalized growth

Cc1cc(O)c2c(c1O)C(=O)c1c(O)cc(C)c(O)c1C2=O
inactive: locus YAL013W, strain DEP1, stronger effect = lower value 0.982 | locus YAL021C, strain ccr4, stronger effect = lower value 0.948 | locus YAL026C, strain drs2, stronger effect = lower value 0.969 | locus YAL030W, strain snc1, stronger effect = lower value 0.951 | locus YBL061C, strain skt5, stronger effect = lower value 0.968 | locus YBR009C, strain hhf1, stronger effect = lower value 0.97 | locus YBR021W, strain FUR4, stronger effect = lower value 1.12 | locus YBR023C, strain chs3, stronger effect = lower value 0.983 | locus YBR171W, strain sec66, stronger effect = lower value 0.948 | locus YBR229C, strain ROT2, stronger effect = lower value 0.969 | locus YBR231C, strain swc5, stronger effect = lower value 0.974 | locus YBR279W, strain paf1, stronger effect = lower value 0.989 | locus YCL011C, strain gbp2, stronger effect = lower value 0.939 | locus YCL016C, strain dcc1, stronger effect = lower value 0.978 | locus YCL029C, strain bik1, stronger effect = lower value 0.988 | locus YCL061C, strain MRC1, stronger effect = lower value 0.978 | locus YCL069W, strain vba3, stronger effect = lower value 0.966 | locus YCR088W, strain abp1, stronger effect = lower value 0.98 | locus YDL005C, strain med2, stronger effect = lower value 0.971 | locus YDL035C, strain GPR1, stronger effect = lower value 0.975 | locus YDL040C, strain nat1, stronger effect = lower value 0.991 | locus YDL074C, strain BRE1, stronger effect = lower value 1 | locus YDL101C, strain DUN1, stronger effect = lower value 0.947 | locus YDL134C, strain PPH21, stronger effect = lower value 0.967 | locus YDL185W, strain tfp1, stronger effect = lower value 0.979 | locus YDL192W, strain arf1, stronger effect = lower value 0.987 | locus YDR001C, strain nth1, stronger effect = lower value 0.952 | locus YDR069C, strain doa4, stronger effect = lower value 0.942 | locus YDR101C, strain arx1, stronger effect = lower value 0.993 | locus YDR137W, strain rgp1, stronger effect = lower value 0.877 | locus YDR150W, strain NUM1, stronger effect = lower value 0.989 | locus YDR159W, strain sac3, stronger effect = lower value 0.973 | locus YDR162C, strain NBP2, stronger effect = lower value 0.921 | locus YDR195W, strain ref2 1.04 | locus YDR297W, strain sur2, stronger effect = lower value 0.973 | locus YDR318W, strain mcm21, stronger effect = lower value 0.985 | locus YDR334W, strain swr1, stronger effect = lower value 0.921 | locus YDR335W, strain msn5, stronger effect = lower value 0.961 | locus YDR388W, stronger effect = lower value 0.986 | locus YDR392W, strain spt3, stronger effect = lower value 0.858 | locus YDR502C, strain sam2, stronger effect = lower value 1 | locus YEL003W, strain gim4, stronger effect = lower value 0.956 | locus YEL037C, strain rad23, stronger effect = lower value 0.972 | locus YEL061C, strain CIN8 (second series), stronger effect = lower value 0.97 | locus YEL061C, strain CIN8, stronger effect = lower value 0.97 | locus YER015W, strain faa2, stronger effect = lower value 0.95 | locus YER016W, strain bim1, stronger effect = lower value 0.979 | locus YER110C, stronger effect = lower value 0.992 | locus YER111C, strain swi4, stronger effect = lower value 0.963 | locus YER155C, strain BEM2 (second series), stronger effect = lower value 0.946 | locus YER155C, strain BEM2, stronger effect = lower value 0.996 | locus YER167W, strain BCK2, stronger effect = lower value 1.01 | locus YFR010W, strain ubp6, stronger effect = lower value 0.942 | locus YGL078C, strain dbp3, stronger effect = lower value 0.993 | locus YGL086W, strain mad1, stronger effect = lower value 0.981 | locus YGL167C, strain pmr1, stronger effect = lower value 0.977 | locus YGL173C, strain kem1, stronger effect = lower value 0.946 | locus YGL227W, strain vid30, stronger effect = lower value 0.983 | locus YGL240W, strain doc1, stronger effect = lower value 0.962 | locus YGL248W, strain PDE1, stronger effect = lower value 0.945 | locus YGL253W, strain hxk2, stronger effect = lower value 0.985 | locus YGR078C, strain PAC10, stronger effect = lower value 0.983 | locus YGR135W, strain pre9, stronger effect = lower value 0.988 | locus YGR229C, strain SMI1, stronger effect = lower value 0.992 | locus YGR252W, strain gcn5, stronger effect = lower value 1.16 | locus YHR013C, strain ard1, stronger effect = lower value 0.957 | locus YHR027C, strain rpn1, stronger effect = lower value 0.951 | locus YHR030C, strain SLT2, stronger effect = lower value 0.964 and 0.996 | locus YHR079C, strain IRE1 (second series), stronger effect = lower value 0.985 | locus YHR079C, strain IRE1, stronger effect = lower value 1 | locus YHR094C, strain hxt1, stronger effect = lower value 0.995 | locus YHR129C, strain ARP1, stronger effect = lower value 0.963 | locus YHR142W, strain chs7, stronger effect = lower value 0.964 | locus YHR200W, strain rpn10, stronger effect = lower value 0.994 | locus YIL066C, strain RNR3, stronger effect = lower value 0.939 | locus YIL073C, strain SPO22, stronger effect = lower value 1.3 | locus YIL125W, strain kgd1, stronger effect = lower value 1 | locus YIR030C, strain dcg1, stronger effect = lower value 0.997 | locus YJL092W, strain hpr5, stronger effect = lower value 0.965 | locus YJL095W, strain BCK1 (second series), stronger effect = lower value 0.974 | locus YJL095W, strain BCK1, stronger effect = lower value 0.893 and 0.997 | locus YJL115W, strain asf1, stronger effect = lower value 0.938 | locus YJL129C, strain trk1, stronger effect = lower value 0.891 | locus YJL134W, strain LCB3, stronger effect = lower value 0.977 | locus YJL154C, strain vps35, stronger effect = lower value 0.971 | locus YJL164C, strain tpk1, stronger effect = lower value 0.971 | locus YJL166W, strain qcr8, stronger effect = lower value 0.978 | locus YJL168C, strain set2, stronger effect = lower value 0.969 | locus YJL187C, strain SWE1 (second series), stronger effect = lower value 0.903 | locus YJL187C, strain SWE1, stronger effect = lower value 0.968 | locus YJR043C, strain POL32, stronger effect = lower value 1.02 | locus YJR066W, strain TOR1, stronger effect = lower value 0.926
